KB-V1 cytotox: qHTS assay for MDR1-selective chemotherapeutics: Primary screen using the drug-selected MDR subline cells KB-V1 | KB-V1 MDR cells viability, CellTiter-Glo, 72 h | Potency, µM (titrated, usually from 46.1 µM), hits mostly cytotoxic | 400,000 compounds, 3.4% hits | AID 1347076, 2019; also: nearly all actives have a fitted effect of over 60% in size
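Luminescent ATP read-out (CellTiter-Glo, 10 min) measures survival of drug-selected KB-V1 MDR cells after 72 h, 37 degrees C compound exposure. Medium: phenol-red-free DMEM, 10% FBS. Values from fitted concentration-response curves.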
TDP1 cell CPT: qHTS for Inhibitors of human tyrosyl-DNA phosphodiesterase 1 (TDP1): qHTS in cells in presence of CPT; chicken DT40 Tdp1-/-;hTDP1 cells + 20 nM CPT, ATP luminescence, 48 h; Potency, µM (top dose mostly 46.2 µM), for the others: at the highest dose activity change, negative = growth inhibition, hits mostly inhibitors; 420,000 compounds, 12% hits; AID 686979, 2013; also: nearly all actives have a fitted effect of over 55% in size
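Chicken DT40 Tdp1-/- cells stably complemented with human TDP1 were seeded at 400 cells/well in medium containing 20 nM camptothecin, exposed to pin-transferred compounds, and grown at 37 °C for at least 48 hr. Viability was read as ATP luminescence.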
HT1080 IDH1KD tx: qHTS for induction of synthetic lethality in tumor cells producing 2HG: qHTS for the HT-1080-IDH1KD cell line; HT-1080 IDH1 knockdown viability, ATP luminescence, 48 h; Potency, µM (highest dose often 46.1 µM), without a hit: at the top dose activity, negative = toxicity, most hits filed as cytotoxic; AID 686971, 2013; 360,000 compounds, 2% hits;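 also: 0% = DMSO wells and -100% = cell-free medium wells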
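In this qHTS, HT-1080 cells depleted of IDH1 are exposed for 48 h at 37 °C to compound titrations. Toxicity is scored from CellTiter-Glo luminescence, with DMSO as full viability and medium alone as none.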
KB-3-1 cytotox: qHTS assay for MDR1-selective chemotherapeutics: Primary screen using the parental adenocarcinoma cell KB-3-1; KB-3-1 viability, CellTiter-Glo ATP luminescence, 72 h; Potency, µM (series often up to 46.1 µM), usual class: cytotoxic; 400,000 compounds, 1.4% hits; AID 1347075, 2019; also: nearly all actives have a fitted effect of over 60% in size
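Parental KB-3-1 adenocarcinoma cells in phenol-red-free DMEM with 10% FBS were pin-treated with compounds at several concentrations, incubated 72 h at 37 °C, and viability read by CellTiter-Glo luminescence; concentration-effect curves were fitted after normalization.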
HT1080NT lethal: qHTS for induction of synthetic lethality in tumor cells producing 2HG: qHTS for the HT-1080-NT fibrosarcoma cell line. HT-1080-NT fibrosarcoma viability, CellTiter-Glo ATP luminescence, 48 h. Potency, µM (top dose mostly 46.1 µM), inactives show top-dose activity, negative = less viability, usual class: cytotoxic. 360,000 compounds, 1.6% hits;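 also: NT is the 2HG producing partner of a matched IDH1 knockdown line; 0% = DMSO-treated cells and -100% = media-only wells without cells; nearly all actives have a fitted effect of over 55% in size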
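Read-out is CellTiter-Glo luminescence after 10 minutes at room temperature, following 48 hours' compound treatment of HT-1080-NT cells (750 cells/well, RPMI, 5% FBS, 37 degrees C).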
TDP1 cell noCPT: qHTS for Inhibitors of human tyrosyl-DNA phosphodiesterase 1 (TDP1): qHTS in cells in absence of CPT; Potency, µM (doses to about 46.2 µM), for inactives: top-dose activity change, negative = growth inhibition, usual class: inhibitors; 420,000 compounds, 15% hits; AID 686978, 2013; DT40 Tdp1-/- hTDP1 cells, no CPT, ATP luminescence, 48 h; also: nearly all actives have a fitted effect of over 55% in size
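Readout: luminescence from CellTiter-Glo after 30 min in the dark at RT. Cells: DT40 Tdp1-/- with stable hTDP1, 400/well. Exposure: compounds alone, ≥48 hr, 37 °C.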
* = called active by the depositor; i = inactive; ? = inconclusive; / = no result shown; [ ] = dose if it differs, or a comment. Sampled rows, rich in hits. Any-hit rate of the full collection: about 19%. Calls follow the shape of the dose curve; as a rule, active = well fitted curve in the direction sought with a large enough effect; inconclusive = small, poorly fitted or top-dose-only effect, or another doubt; inactive = no such curve, though single readings can be large; an effect the other way counts as inactive or inconclusive. Unless noted, % is scaled to controls: 0 for no effect and ±100 for the full control effect; potency is read from the fitted curve at half-maximal effect.

SMILES	KB-V1 cytotox	TDP1 cell CPT	HT1080 IDH1KD tx	KB-3-1 cytotox	HT1080NT lethal	TDP1 cell noCPT
COc1ccc(/C=N/NC(=O)c2ccccc2O)cc1COc1ccccn1	i	-2%	-17%	i	-19%	17%
COC(=O)CSc1nn(-c2ccc(F)cc2)c(=S)s1	i	-4%	10%	i	13%	8%
Cc1ccccc1NC(=O)CN1CCC(n2nnc3ccccc32)CC1	i	-13%	-5%	i	-2%	-29%
CCOC(=O)[C@]12CCCC=C1N(CCc1ccc(OC)c(OC)c1)C(=O)[C@H](CC(=O)NCCc1ccccc1OC)C2	13µM*	13µM*	-20%	i	-18%	16µM*
Cc1ccc2oc(NC3=NC4(CCCC4)C4=C(CCCC4=O)N3)nc2c1	i	/	/	i	/	/
COc1ccc(S(N)(=O)=O)cc1C(=O)OCCCC(=O)c1ccccc1	i	?	1%	i	1%	?
COc1cc(Cl)c(C)cc1NC(=S)NN	?	?	18%	i	12%	18µM*
O=C(c1ccccc1)c1ccccc1N1C(=O)C=CC1=O	i	0.73µM*	?	i	16µM*	1.6µM*
Cc1ccc(C(=O)O/N=C/c2c(N3CCOCC3)n(C)c3ccccc23)cc1	?	3.3µM*	3.5µM*	?	4µM*	4.1µM*
Cc1cccc(-c2nc3ccccc3n2Cc2ccccc2)c1	i	?	/	i	/	5.2µM*
CCCCSc1nc(-c2ccc(OC)cc2)ccc1C#N	?	/	/	i	/	/
Cc1cccc(-c2nc(SCCCOc3ccc(Cl)c(C)c3)n3[nH]c(=O)cc3n2)c1	i	?	/	i	/	?
Nc1c(C(=O)NCc2ccco2)c2nc3ccccc3nc2n1CCc1ccccc1F	?	16µM*	-15%	?	-14%	?
CC(=O)c1ccc(N2CCN(C(=O)Nc3ccc(C)cc3)CC2)cc1	i	?	0%	i	4%	?
CC(Oc1ccc(Br)cc1)c1nc2c3ccccc3nc(=S)n2[nH]1 (stereo not drawn)	?	?	-12%	?	?	15µM*
CCOc1ccc(NC(=O)c2ccc(F)c(S(=O)(=O)N3CCN(c4ccccn4)CC3)c2)cc1	2.3µM*	?	?	i	-18%	16µM*
Cc1noc(C)c1COc1ccc(CC(=O)NCc2ccccc2)cc1	?	0.65µM*	1.2µM*	?	?	0.52µM*
CN(CC(=O)Nc1ccccc1Br)C(=O)c1cccnc1Nc1cccc(C(F)(F)F)c1	?	?	?	i	?	?
COc1ccc(/C=C/C(=O)CC(=O)/C=C/c2cccc(O)c2OC)cc1O	/	6.6µM*	/	/	/	3µM*
COc1cc(/C=N/NC(=O)c2cccnc2)ccc1OS(=O)(=O)c1ccc(F)cc1	i	?	-5%	i	-23%	21µM*
CC(C)CN1C(=O)C(=O)N(CC(=O)c2ccc[nH]2)C1=O	i	-2%	2%	?	0%	1%
CCCOC(=O)c1cccc(Nc2nc(C(=O)OCC)nc3ccccc23)c1	?	16µM*	/	i	/	13µM*
CCCCN1CC(c2nc3ccccc3n2CCCCOc2cc(C)cc(C)c2)CC1=O (stereo not drawn)	i	12µM*	/	i	/	7.3µM*
CN1CCN(S(=O)(=O)c2ccc(-c3ccccc3)cc2)CC1	i	?	3%	i	3%	-11%
CCc1ccccc1NC1=NCC(=O)N1Cc1ccc(OC)cc1	i	?	3%	i	-10%	-16%
SMILES	KB-V1 cytotox	TDP1 cell CPT	HT1080 IDH1KD tx	KB-3-1 cytotox	HT1080NT lethal	TDP1 cell noCPT
COc1ccc(Nc2nc(C)c3ccccc3n2)cc1	i	-12%	-11%	i	-15%	-26%
CC(C)c1ccc(NC2CCCN(C(=O)CCc3cnn(C)c3)C2)cc1 (stereo not drawn)	?	3%	1%	i	0%	-29%
O=C(NC(c1ccc(Cl)cc1)c1cnccn1)C1CCN(Cc2ccc(Oc3ccccc3)cc2)CC1 (stereo not drawn)	?	15µM*	16µM*	?	?	16µM*
O=C(NC1CCCCC1)C(c1ccccc1F)n1c(=O)c(-c2ccco2)nc2ccccc21 (stereo not drawn)	i	?	-2%	i	-8%	16µM*
COc1cc(/C=N/NC(=O)c2cccc(C)c2)ccc1OCC(=O)Nc1ccccc1	i	?	-13%	i	-5%	18µM*
Cc1ccc(NC(=O)CN2C(=O)C3CC=C(Cl)CC3C2=O)cc1 (stereo not drawn)	i	-20%	17%	i	20%	-12%
COc1ccccc1NC(=O)c1ccc(-c2nc(COc3ccc(C)cc3)c(C)o2)cc1	?	21µM*	/	i	/	18µM*
COc1ccccc1NC(=O)CCC(=O)OCc1cccc([N+](=O)[O-])c1	i	9%	17%	i	13%	10%
O=S1(=O)CC(N2CC=CC2)CN1Cc1cn(Cc2ccc(F)cc2)nn1 (stereo not drawn)	i	4%	2%	i	-2%	-7%

Screening results: PubChem, National Center for Advancing Translational Sciences (NCATS)
